Screens deposited in PubChem BioAssay by Buhrlage Lab, Dana-Farber Cancer Institute and Novartis Institutes for BioMedical Research (Cambridge, Mass).
Sampled rows, rich in hits. Any-hit rate of the full collection: about 14%.
USP28 inh: human USP28 deubiquitinase inhibition; Q96RU2; purified USP28, Ub-rhodamine cleavage fluorescence, 30 min; inhibition, % at 25 µM; 3% of 47,000 active; AID 1645857
USP8 inh: blocks human USP8 ubiquitin-rhodamine cleavage | P40818 | inhibition, % at 20 µM | purified USP8, Ub-rhodamine cleavage fluorescence, 30 min | 4.2% of 47,000 active | AID 1645853
USP10 block: blocks human USP10 ubiquitin-rhodamine cleavage. Q14694. purified USP10, Ub-rhodamine fluorescence, 60 min. inhibition, % at 20 µM. 1.1% of 47,000 active
USP30 inh: human USP30 deubiquitinase inhibition; Q70CQ3; purified USP30, Ub-rhodamine cleavage fluorescence; inhibition, % at 25 µM; 5.3% of 47,000 active; AID 1645860
Target sequence (Q70CQ3 whole entry, looked up): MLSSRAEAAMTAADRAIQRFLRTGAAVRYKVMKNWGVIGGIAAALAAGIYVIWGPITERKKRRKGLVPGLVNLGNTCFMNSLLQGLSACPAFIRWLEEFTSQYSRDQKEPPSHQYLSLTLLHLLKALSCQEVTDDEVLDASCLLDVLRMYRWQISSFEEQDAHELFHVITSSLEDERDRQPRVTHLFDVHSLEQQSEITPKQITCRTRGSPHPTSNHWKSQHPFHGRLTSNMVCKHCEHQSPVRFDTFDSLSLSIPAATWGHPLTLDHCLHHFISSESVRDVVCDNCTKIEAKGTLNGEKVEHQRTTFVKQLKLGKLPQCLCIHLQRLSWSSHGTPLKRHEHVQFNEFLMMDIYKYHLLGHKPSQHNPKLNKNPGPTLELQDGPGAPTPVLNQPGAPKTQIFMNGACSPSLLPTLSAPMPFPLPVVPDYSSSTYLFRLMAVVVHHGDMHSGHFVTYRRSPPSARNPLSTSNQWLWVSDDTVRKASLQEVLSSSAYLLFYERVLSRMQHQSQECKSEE
USP17 block: inhibitors of human USP17 deubiquitinase; purified USP17, Ub-rhodamine cleavage fluorescence, 3 h; inhibition, % at 50 µM; 6.5% of 47,000 active
* marks the source's active call; other numbers are inactive results; nt = no result shown. Rule as the data show it: active = inhibition above about 30%; inactive = the rest.

SMILES | USP28 inh | USP8 inh | USP10 block | USP30 inh | USP17 block
NC(=O)c1cc(C2CN(C(=O)c3ccc4c(c3)ncn4C3CC3)CCO2)nc2ccccc12 (configuration not stated) | -61 | -23 | -7 | -116 | -45
CC(C)CNC(=O)c1cc(=O)[nH]c2ccc(S(=O)(=O)Nc3ccc(F)cc3)cc12 | 7 | 4 | 2 | 25 | 36*
Cc1noc(-c2cccc(=O)n2CC(=O)Nc2ccc(C)c(C)c2)n1 | 7 | 4 | 3 | 14 | 71*
O=C(Nc1ccc(Cc2ccncc2)cc1)c1ccccc1Br | 11 | -2 | 4 | 2 | 4
COc1ccc(/C=C/C(=O)Nc2ccccc2C#N)cc1 | nt | 5 | 8 | nt | 68*
CC(C)C(=O)Nc1ccc(-n2cnc(C(=O)N3CCCCCC3)c2)nc1 | -11 | -1 | 4 | -2 | -3
O=C(COc1ccc2c(c1)OCO2)Nc1ccc2c(c1)CCC2 | 30 | 31* | 7 | 6 | 16
Cc1cc(NC(=O)c2[nH]nc3c2CCc2ccccc2-3)no1 | 12 | 24 | 8 | -31 | 64*
O=S(=O)(c1c[nH]c2ncccc12)N1CCCC1 | nt | 4 | 0 | nt | -5
O=S1(=O)CC=C(Sc2ncc(C(F)(F)F)cc2Cl)C1 | 2 | -2 | -2 | 11 | 5
CCn1cc2nc(SCC(=O)N3CCCC3)n(Cc3ccc(OC)cc3)c(=O)c2n1 | 0 | 0 | 0 | 30 | 16
COc1ccc(CCNC(=O)[C@H](C)NC(=O)N2CCn3c2nc2ccccc23)cc1OC | 19 | 1 | 0 | 30* | 20
COc1ccc(S(=O)(=O)N(C)Cc2cccs2)cc1OC | 68* | 15 | 0 | 27 | 11
COc1ccc(Cl)cc1NC(=O)Cn1c(=O)n(CCCC(=O)NCc2ccc(C)cc2)c(=O)c2sccc21 | -2 | 68* | 69* | 20 | 20
CCc1nnc(-c2ccc3ccn(CC(=O)N4CCN(c5ccccn5)CC4)c3c2)o1 | 31* | 92* | 33* | 39* | 76*
O=C(Nc1ccccc1N1CCOCC1)C1Cc2ccccc2CN1S(=O)(=O)c1ccccc1F (configuration not stated) | -6 | 31* | -8 | -35 | 20
CC1CC(=O)Nc2cc(S(=O)(=O)Nc3cccc(F)c3)ccc2S1 (configuration not stated) | 14 | 12 | 11 | 31* | 12
O=C(COc1ncnc2cc([N+](=O)[O-])ccc12)NCc1ccc2c(c1)OCO2 | 3 | 66* | 20 | 1 | 29
O=C(Nc1cccc(F)c1)Nc1cccc(-c2nnc(-c3ccccc3)o2)c1 | 72* | 31* | 32* | 91* | 89*
O=C(Nc1ccc2c(c1)OCO2)c1cc(CN2CCCC2)on1 | 27 | 53* | 5 | -24 | 35*
O=C(c1ccc2occc2c1)N1CCC(S(=O)(=O)c2ccc(-c3ccco3)cc2)CC1 | 20 | 78* | 33* | 13 | 53*
Cc1nc(-c2cccc(NC(=O)c3cccc(F)c3)c2)cs1 | 12 | -4 | 7 | -13 | -8
COc1ccc(S(=O)(=O)N2CCCCC2)cc1NC(=O)c1ccc(N2CCCC2=O)cc1 | 5 | 11 | 0 | 27 | 50*
N#Cc1ccc(S(=O)(=O)N2CCN(C(=O)C3CCCCC3)CC2)cc1 | 0 | 0 | 0 | 1 | -1
Cc1cccc(C(=O)Nc2nc3c(s2)CCC3)c1 | 38* | 5 | -12 | 13 | 0
SMILES | USP28 inh | USP8 inh | USP10 block | USP30 inh | USP17 block
COc1cccc(O[C@@H]2C[C@@H](NC(=O)c3cncn3C)[C@H](N3CCCC3)[C@H]2O)c1 | 13 | 11 | 1 | 15 | 12
O=C(NC1CC1)c1nc(C(=O)N2CCN(c3ccccn3)CC2)cs1 | -5 | -2 | 0 | -5 | 2
Cc1ccc(-c2nc(CNC(=O)C(C)Oc3ccccc3F)cs2)cc1 (configuration not stated) | 9 | 5 | 7 | 46* | 7
O=C(c1ccccc1)N1CC[C@@H]2[C@H](C1)CN2C(=O)NCc1ccccc1 | nt | 0 | 0 | nt | 15
O=C(c1ccco1)N(c1ccc(Oc2ccccc2)cc1)c1nc2ccccc2s1 | 0 | 7 | 3 | 16 | 45*
CCCn1c(=O)[nH]c2nc(N3CCCCC3)sc2c1=O | -4 | -1 | -3 | -25 | 33*
O=C(CC1CCCCC1)Nc1cc(F)c2nc(N3CCOCC3)ccc2c1 | -22 | 65* | -7 | -63 | 40*
Cc1cccc(N2CCN(C(=O)Cn3cc(-c4ccccc4)oc3=O)CC2)c1 | -14 | 14 | -2 | -24 | -13
CCOC(=O)c1noc2ncnc(Nc3ccc4c(c3)OCO4)c12 | 5 | 69* | 0 | -18 | 28
CCn1nc(C)c(CNC(=O)c2[nH]c3ccc(C)cc3c2NC(=O)c2cccc(C)c2)c1C | 24 | 12 | -2 | 88* | 77*
CCc1nnc(-c2cccnc2N2CCN(C(=O)CC(C)C)CC2)o1 | -6 | 1 | -3 | 1 | -8
O=C(/C=C/c1cccc(C(F)(F)F)c1)c1ccoc1 | 5 | 21 | 9 | 15 | 18
COc1ccc(CCNC(=O)c2ccc(Cn3c(=O)c4ccccc4n(CC(=O)Nc4cc(C)[nH]n4)c3=O)cc2)cc1OC | 9 | 1 | 4 | 65* | 66*
CC(=O)Nc1ccc(S(=O)(=O)N2CCC([C@@H]3NC(=O)N[C@H]4OCCC[C@H]43)CC2)cc1 | 5 | 0 | 0 | 14 | 6
Cn1cc(C(=O)NCc2ccccc2F)c(S(=O)(=O)N2CCCCC2)n1 | -14 | -348 | 1 | -20 | -49
Cc1csc(SCc2cc(=O)c(OC(=O)c3cccc(F)c3)co2)n1 | 12 | 61* | 6 | -12 | 18
COc1ccc(-c2noc(C(=O)NC3CC(C)(C)NC(C)(C)C3)n2)cc1OC | 1 | 4 | 1 | 10 | 5
Cc1ccc(OCC(=O)Nc2cccc(OCc3cc(=O)n4c(ncn4C(C)C)n3)c2)cc1 | -27 | -2 | 0 | -53 | -26
Cc1ccc(NC(=O)Cc2nnc3cc(-c4nc(C)no4)ccn23)cc1 | 42* | 62* | 46* | 69* | 13
COc1ccc(NC(=O)c2c(C)sc3c(=O)n(C(C)C)cnc23)cc1 | -1 | 5 | -4 | -4 | 0
O=C(NC1CCCC1)C1CC(=O)N(c2cccc(-c3noc(-c4cccs4)n3)c2)C1 (configuration not stated) | -1 | 0 | 45* | -41 | 61*
O=C(Nc1ccccc1F)c1ccc(C(=O)c2ccccc2)cc1 | 13 | -45 | 2 | 13 | 35*
Cc1ccc(OCC(=O)NCc2ccc3c(c2)OCO3)c([N+](=O)[O-])n1 | -8 | -119 | -2 | -7 | -21
CN1[C@@H](CCC(=O)N2CCN(c3ccccn3)CC2)CNC(=O)[C@@H]2[C@H]1CCN2C1CCOCC1 | 36* | 69* | -2 | 44* | -33
CCOC(=O)c1sc2nc(C)nc(Oc3cccnc3)c2c1C | 12 | 20 | -1 | 12 | 16
Cc1ccc(NS(=O)(=O)c2cc3c4c(c2)CC(=O)N4CCC3)cc1C | 10 | 19 | -1 | 13 | 4
